# Screens (PubChem BioAssay)
# Rows were chosen to be rich in hits. Some 19% of all compounds tested hit in one or more screens of this group.
# IL-1B inflam inh: blocks inflammasome-driven IL-1 beta release | AID 743279 | activity change, % at 57.5 µM | THP-1 LPS/ATP IL-1B secretion, AlphaLISA, 16 h; stronger effect = lower value | 4.7% of 360,000 active; in the data active = activity change below about -50%; inconclusive = mostly about -30% to -49%; note: % is set by controls: 0 for no effect and ±100 for the full control effect
#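 THP-1 cells pretreated 1 hr with compounds (up to 57.5 uM final), then stimulated with LPS (250 ng/mL final) plus ATP (1.25 mM final); secreted IL-1B measured by AlphaLISA after 16 hr, decreased signal indicating inhibition.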
# SW480 rerep: DNA re-replication induction in SW480 cells. AID 624297. SW480 DNA re-replication, Hoechst DNA content imaging, 48 h. 1.8% of 340,000 active. Potency, µM (titrated, usually from 46.1 µM), without a hit: at the highest dose re-replication activation, actives largely listed as activators; note: potency is the fitted concentration of half-maximal effect; % of control where 0% means no effect; nearly all actives have a fitted effect of over 55% in size
#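 Treated cells incubate 48 hr (37 C, 5% CO2), are stained 40 min with Hoechst, and nuclear fluorescence is enumerated; a rise in nuclei with high DNA signal marks re-replication.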
# TDP1 cell CPT: growth inhibition of DT40 Tdp1-/-;hTDP1 cells with camptothecin (screen for TDP1 inhibitors) | 12% of 420,000 active | chicken DT40 Tdp1-/-;hTDP1 cells + 20 nM CPT, ATP luminescence, 48 h | Potency, µM (series often up to 46.2 µM), for inactives: top-dose activity change, negative = growth inhibition, usual class: inhibitors; note: potency is the fitted concentration of half-maximal effect; % is set by controls: 0 for no effect and ±100 for the full control effect; nearly all actives have a fitted effect of over 55% in size
#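 Chicken DT40 Tdp1-/- cells complemented with human TDP1, 400 cells/well, exposed to compounds plus 20 nM camptothecin for at least 48 h at 37 C; viability read as ATP content by CellTiter-Glo luminescence.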
# MCF10A rereplic: inducers of DNA re-replication in MCF 10A breast cells | MCF 10A DNA re-replication, Hoechst nuclear intensity, 48 h | Potency, µM (titrated, usually from 46.1 µM), inactives show top-dose activity, positive = re-replication, actives largely listed as activators | 2.9% of 350,000 active; note: potency is the fitted concentration of half-maximal effect; % of control where 0% means no effect; nearly all actives have a fitted effect of over 50% in size
# BCR signal inh: blocks chronic active B-cell receptor signaling | 0.05% of 340,000 active | ABC-DLBCL IkBa-CBG/CBR reporter, luminescence ratio, 4 h | AID 493014 | Potency, µM (series often up to 46.1 µM), for the others: at the highest dose activity change, negative = inhibition, hits mostly inhibitors; active = well fitted inhibition curve with a large enough effect in the signal ratio, with a control signal flat, not every such curve was filed as active; inconclusive = small, poorly fitted or top-dose-only effect, or effect the other way, or a change in a side signal; the % refers to the signal ratio;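 note: potency is the fitted concentration of half-maximal effect; plate controls were basal doxycycline-induced cells for no effect and cells given 10 µM MG132 for full effect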
#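 Cell line TMD8 (human ABC DLBCL), stably expressing tet-inducible CBG68-IkBa fusion and CBR; IMDM/0.5% FBS; cpd up to 46 uM; dox induction, 4 h, 37C/5% CO2; dual luminescence; green/red ratio; MG132 control.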
# DT40 TDP1 no CPT: qHTS for Inhibitors of human tyrosyl-DNA phosphodiesterase 1 (TDP1): qHTS in cells in absence of CPT; AID 686978, 2013; Potency, µM (series often up to 46.2 µM), for the others: at the top dose activity change, negative = growth inhibition, hits mostly inhibitors; DT40 Tdp1-/- hTDP1 cells, no CPT, ATP luminescence, 48 h; 15% of 420,000 active; note: potency is the fitted concentration of half-maximal effect; % is set by controls: 0 for no effect and ±100 for the full control effect; nearly all actives have a fitted effect of over 55% in size
#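 Seeded 400 DT40-hTDP1 cells/well (vehicle DMSO, no 20 nM CPT); pinned compounds; ≥48 hr at 37 °C; CellTiter-Glo luminescence as viability measure.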
# An asterisk follows results filed as active; ? = inconclusive; · = not tested or not shown; ! = not active in a repeat; [ ] = another dose, or the depositor's remark. Unless noted, calls come from the whole dose curve; as a rule, active = well fitted curve in the direction sought with a large enough effect; inconclusive = small, poorly fitted or top-dose-only effect, or another doubt; inactive = no such curve, though single readings can be large; an effect the other way counts as inactive or inconclusive.
SMILES,IL-1B inflam inh,SW480 rerep,TDP1 cell CPT,MCF10A rereplic,BCR signal inh,DT40 TDP1 no CPT
Cc1ccc(N2NC(=O)/C(=C\c3cc4c(cc3[N+](=O)[O-])OCO4)C2=O)cc1C,-105*,0%,?,18µM*,?,?
COc1ccc(C(=O)CC(=O)C(=O)NCCc2cccc(C)c2)cc1,-7,?,?,18µM*,7%,?
C/C(=N\NC(=O)c1cc(-c2ccc(C)s2)[nH]n1)c1ccco1,-6,12%,?,?,-5%,18µM*
COc1cc2oc(=O)cc(-c3ccc(-c4ccc(C)cc4)cc3)c2c(OC)c1OC,51,-4%,?,27%,?,?
CC(=O)OCC1OC(n2ccc3ccccc32)C(OC(C)=O)C(OC(C)=O)C1OC(C)=O (stereo unspecified),1,-35%,?,?,9%,?
CC(=O)c1ccc(N2CCN(C(=O)c3cccs3)CC2)c(F)c1,-12,-4%,?,16%,-2%,?
O=C1NC[C@@H](CCCCN2C[C@H](Cc3ccccc3)N(CCC3CCCCC3)C(=O)C2=O)N(CCc2ccc(O)cc2)C1=O,-59*,·,-5%,·,·,3%
Cc1cccc2c(=O)cc(CSc3ccccc3NC(=O)c3cccc(F)c3)[nH]c12,·,·,-28%,·,·,?
CC1CCN(S(=O)(=O)c2ccc3c(c2)c(=O)c(C(=O)NCc2ccco2)cn3C)CC1,-11,4%,21µM*,12%,-5%,21µM*
O=C1c2ccccc2C(=Cc2cccnc2)c2ccccc21,-17,·,-5%,·,·,?
CCOc1ccc(-n2cc(-c3ccccc3)c3c(NCCc4ccccc4)ncnc32)cc1,·,·,?,·,?,23µM*
C=CCN1C(=O)c2ccc(C(=O)Nc3ccccn3)cc2C1=O,-9,?,0%,-1%,9%,1%
CC(C(=O)Nc1ccc([N+](=O)[O-])cc1)N1CCN(C/C=C/c2ccccc2)CC1 (stereo unspecified),-77*,3%,?,?,?,?
O=C(Nc1ncccc1O)c1ccc(S(=O)(=O)Nc2ccccc2)cc1,30,-648%,5.2µM*,19%,-14%,5.2µM*
CCn1ccc2c(OCC(=O)Nc3ccc(C)c(Cl)c3)cccc2c1=O,·,·,26µM*,·,?,16µM*
COCCn1c(SCC(=O)N2CCCC2)nc2c(c1=O)SCC2,14,·,-1%,·,·,11%
CCOc1ccccc1NC(=O)Cn1c(=O)n(CCC(=O)NCc2ccc3c(c2)OCO3)c(=O)c2ccccc21,·,·,?,·,·,12µM*
CCCCC[C@H](C)N1C[C@H](COCc2ccccc2)Oc2cc(N3CC[C@@H](N(C)C)C3)ccc2S1(=O)=O,-64*,·,?,·,·,?
COc1cc(NC(=O)[C@@H]2O[C@H](CO)[C@@H](O)[C@H]2O)cc(OC)c1OC,5,·,2%,·,·,1%
CCOC(=O)c1c(NC(=O)CSc2cn(CCNC(=O)c3ccc(OC)c(OC)c3)c3ccccc23)sc2c1CCCC2,·,·,7.3µM*,·,·,2.9µM*
CCc1nn2c(=O)cc(COC(=O)c3ccccc3NC(=O)c3ccc(C(C)(C)C)cc3)nc2s1,·,·,4%,·,·,-23%
COc1ccc(OC)c(NC(=O)/C=C/c2ccc(S(=O)(=O)N3CCOCC3)cc2)c1,-1,-2%,26µM*,7%,-2%,?
CCOc1ccc(NC(=O)N2CCC(c3nc4ccccc4[nH]3)CC2)cc1,-12,-7%,10%,23%,?,-28%
Cc1nn(C)cc1S(=O)(=O)Nc1ccc(C(F)(F)F)cc1,21,11%,-4%,-10%,-1%,16%
Cc1ccc(C(=O)N2CCN3C(=O)c4ccccc4C23c2ccc(Cl)cc2)cc1 (stereo unspecified),0,?,8.2µM*,?,?,10µM*
SMILES,IL-1B inflam inh,SW480 rerep,TDP1 cell CPT,MCF10A rereplic,BCR signal inh,DT40 TDP1 no CPT
CCNc1nc(SCCOc2ccc(C)cc2)nc(N(C)C)n1,41,9%,16µM*,?,-1%,21µM*
CC(=O)c1ccc(NC(=O)CNc2cc(S(=O)(=O)N3CCOCC3)ccc2N2CCCC2)cc1,-17,0%,16µM*,12%,3%,26µM*
c1ccc(-c2nc3c(ccc4ccccc43)[nH]2)nc1,-11,0%[9.22 µM],?,15%,9%,23µM*
CCCCCCCCN1C(=O)[C@H](CC(=O)N2CCN(C(=O)C3CC3)CC2)C[C@@]2(C(=O)OCC)CCCC=C12,-66*,·,23µM*,·,·,23µM*
CCCCOC(=O)c1ccc(NC(=O)CSC2=Nc3ccccc3C3CC=NN23)cc1 (stereo unspecified),45,19%,23µM*,7%,?,?
Cc1cccc(NC(=O)Cn2c(SCC(=O)NCc3ccccc3)nc3ccccc32)c1C,·,·,-14%,·,·,-25%
CCOC(=O)Cc1csc(NS(=O)(=O)c2ccc3c4c(cccc24)C(=O)N3CC)n1,12,-5%,-2%,?,?,-13%
COc1cccc(-c2cccc(-c3nc(C(=O)NCCCN4CCOCC4)cc4c3[C@H](CCO)N(S(=O)C(C)(C)C)C4)c2)c1 (stereo partly specified),-13,·,?,·,·,18µM*
COc1cccc(CN(C)C(=O)c2cccc(NC(=O)CC3SC(N4CCCCC4)=NC3=O)c2)c1OC (stereo unspecified),-13,-29%,?,-3%,-3%,18µM*
COc1ccc(NC(=O)Cc2coc3cc(C)cc(C)c23)c(OC)c1,·,·,21µM*,·,·,?
CC1CC(C)(C)NC(=S)N1CCC(=O)NCCc1ccc(Cl)cc1 (stereo unspecified),-9,-2%,-14%,-2%,-7%,?
CCn1ccnc1CN(C)Cc1c(C(=O)N2C[C@@H](C)O[C@@H](C)C2)nc2ccc(Cl)cn12,18,-3%,-7%,-6%,3%,-5%
COCCNC(=O)c1cccc(-n2c(C)nc3cccnc32)c1,·,·,-3%,·,·,-13%
CCOC(=O)C1=C(C)c2ccccc2OC1(C(=O)OCC)C(C)C (stereo unspecified),10,20%,-25%,-7%,1%,?
Cc1ccc(C(=O)Nc2ccc(N3CCOCC3)nc2N2CCOCC2)cc1,·,12%,-6%,?,7%,?
Cc1cc(N2CCOCC2)nc2ccc(NC(=S)NCCC(C)C)cc12,-50*,-2%,18µM*,?,-5%,21µM*
O=[N+]([O-])c1ccccc1N/N=C/c1cc2ccccc2nc1Cl,0,1%,4.1µM*,?,-8%,?
O=C(Nc1ccc(S(=O)(=O)N2CCCC2)cc1)C1CC(=O)N(CCc2ccccc2)C1 (stereo unspecified),-6,·,?,·,·,?
CCC(Sc1nc2ccccc2c2nc(CCn3cncc3C)nn12)C(=O)Nc1cccc(OC)c1 (stereo unspecified),·,·,?,·,-8%,?
